The target in the assay is pT7_6His-AlfaTag-ZIF268 (human, UniProt P18146 335-423). The experiment in a line: PADIT-seq. The following applies: dsDNA, one strand shown.
Take “CTCGAGGATATCAAGATCTGGCCTCGGCCCCCCACGCGGAACCTCTAGCTAGCCGACTCACTATAGGGATAATCGCCCTGAGCAAAGACC”: the binding signal is 0.155 ± 0.108 log2FC.

As to “CTCGAGGATATCAAGATCTGGCCTCGGCGATTGGGCGGGAACCTCTAGCTAGCCGACTCACTATAGGGATAATCGCCCTGAGCAAAGACC”, the binding signal worked out at 0.0131 ± 0.0888 log2FC.

In turn, “CTCGAGGATATCAAGATCTGGCCTCGGCCGCCCAGACGGAACCTCTAGCTAGCCGACTCACTATAGGGATAATCGCCCTGAGCAAAGACC” had a binding signal of 0.0722 ± 0.0958 log2FC.

The sequence “CTCGAGGATATCAAGATCTGGCCTCGGCCGCCCACAGGGAACCTCTAGCTAGCCGACTCACTATAGGGATAATCGCCCTGAGCAAAGACC” showed a binding signal of 0.494 ± 0.158 log2FC.

“CTCGAGGATATCAAGATCTGGCCTCGGCGTGTGGGCGGGAACCTCTAGCTAGCCGACTCACTATAGGGATAATCGCCCTGAGCAAAGACC” gave a binding signal of 3.29 ± 0.0753 log2FC.

The sequence “CTCGAGGATATCAAGATCTGGCCTCGGCGCGCCCGCGGGAACCTCTAGCTAGCCGACTCACTATAGGGATAATCGCCCTGAGCAAAGACC” yielded a binding signal of 0.783 ± 0.131 log2FC.

For “CTCGAGGATATCAAGATCTGGCCTCGGCGCGTGGCCCGGAACCTCTAGCTAGCCGACTCACTATAGGGATAATCGCCCTGAGCAAAGACC”, the binding signal amounted to 0.0738 ± 0.102 log2FC.

“CTCGAGGATATCAAGATCTGGCCTCGGCGCGTCAGCGGGAACCTCTAGCTAGCCGACTCACTATAGGGATAATCGCCCTGAGCAAAGACC” showed a binding signal of 0.0878 ± 0.104 log2FC.

“CTCGAGGATATCAAGATCTGGCCTCGGCATGTGGGCGGGAACCTCTAGCTAGCCGACTCACTATAGGGATAATCGCCCTGAGCAAAGACC” gave a binding signal of 2.94 ± 0.0778 log2FC.

The sequence “CTCGAGGATATCAAGATCTGGCCTCGGCAGATGGGCGGGAACCTCTAGCTAGCCGACTCACTATAGGGATAATCGCCCTGAGCAAAGACC” gave a binding signal of 0.0303 ± 0.101 log2FC.

Turning to “CTCGAGGATATCAAGATCTGGCCTCGGCCGCCCGCGCGGAACCTCTAGCTAGCCGACTCACTATAGGGATAATCGCCCTGAGCAAAGACC”, the binding signal turned out to be 0.122 ± 0.126 log2FC.

“CTCGAGGATATCAAGATCTGGCCTCGGCTGGTGGGCGGGAACCTCTAGCTAGCCGACTCACTATAGGGATAATCGCCCTGAGCAAAGACC” displayed a binding signal of 1.81 ± 0.0735 log2FC.

On to “CTCGAGGATATCAAGATCTGGCCTCGGCGCGTGGGCGGGAACCTCTAGCTAGCCGACTCACTATAGGGATAATCGCCCTGAGCAAAGACC”, for which the binding signal is 4.32 ± 0.0557 log2FC.

With “CTCGAGGATATCAAGATCTGGCCTCGGCGCGTGGTCTGGAACCTCTAGCTAGCCGACTCACTATAGGGATAATCGCCCTGAGCAAAGACC”, the binding signal was found to be 0.117 ± 0.101 log2FC.

In turn, “CTCGAGGATATCAAGATCTGGCCTCGGCGGTTGGGCGGGAACCTCTAGCTAGCCGACTCACTATAGGGATAATCGCCCTGAGCAAAGACC” returned a binding signal of 0.0831 ± 0.0849 log2FC.

“CTCGAGGATATCAAGATCTGGCCTCGGCGCGTGGGAAGGAACCTCTAGCTAGCCGACTCACTATAGGGATAATCGCCCTGAGCAAAGACC”: the binding signal turned out to be 2.03 ± 0.0894 log2FC.

With “CTCGAGGATATCAAGATCTGGCCTCGGCACCTGGGCGGGAACCTCTAGCTAGCCGACTCACTATAGGGATAATCGCCCTGAGCAAAGACC”, the binding signal is 0.068 ± 0.0997 log2FC.

“CTCGAGGATATCAAGATCTGGCCTCGGCGCGTGGACGGGAACCTCTAGCTAGCCGACTCACTATAGGGATAATCGCCCTGAGCAAAGACC” gave a binding signal of 0.177 ± 0.113 log2FC.

Sequence “CTCGAGGATATCAAGATCTGGCCTCGGCGCGTGGTTGGGAACCTCTAGCTAGCCGACTCACTATAGGGATAATCGCCCTGAGCAAAGACC” gave a binding signal of 0.34 ± 0.0919 log2FC.

On to “CTCGAGGATATCAAGATCTGGCCTCGGCCTCCCACGCGGAACCTCTAGCTAGCCGACTCACTATAGGGATAATCGCCCTGAGCAAAGACC”, for which the binding signal was 1.28 ± 0.0958 log2FC.

As for “CTCGAGGATATCAAGATCTGGCCTCGGCGCGCTGGCGGGAACCTCTAGCTAGCCGACTCACTATAGGGATAATCGCCCTGAGCAAAGACC”, the binding signal came out at 0.0489 ± 0.154 log2FC.

Sequence “CTCGAGGATATCAAGATCTGGCCTCGGCGCGAAAGCGGGAACCTCTAGCTAGCCGACTCACTATAGGGATAATCGCCCTGAGCAAAGACC” returned a binding signal of 0.0239 ± 0.114 log2FC.

In turn, “CTCGAGGATATCAAGATCTGGCCTCGGCGCGGCGGCGGGAACCTCTAGCTAGCCGACTCACTATAGGGATAATCGCCCTGAGCAAAGACC” came in with a binding signal of 0.141 ± 0.11 log2FC.

The sequence “CTCGAGGATATCAAGATCTGGCCTCGGCGCGTGGTGGGGAACCTCTAGCTAGCCGACTCACTATAGGGATAATCGCCCTGAGCAAAGACC” showed a binding signal of 0.205 ± 0.103 log2FC.

“CTCGAGGATATCAAGATCTGGCCTCGGCGCGTGGGGAGGAACCTCTAGCTAGCCGACTCACTATAGGGATAATCGCCCTGAGCAAAGACC”: the binding signal was found to be 0.871 ± 0.0966 log2FC.

In turn, “CTCGAGGATATCAAGATCTGGCCTCGGCTACCCACGCGGAACCTCTAGCTAGCCGACTCACTATAGGGATAATCGCCCTGAGCAAAGACC” came in with a binding signal of 0.362 ± 0.0981 log2FC.

The sequence “CTCGAGGATATCAAGATCTGGCCTCGGCCGCTGCCGCGGAACCTCTAGCTAGCCGACTCACTATAGGGATAATCGCCCTGAGCAAAGACC” registered a binding signal of 0.0482 ± 0.0994 log2FC.

“CTCGAGGATATCAAGATCTGGCCTCGGCGCGCCACGCGGAACCTCTAGCTAGCCGACTCACTATAGGGATAATCGCCCTGAGCAAAGACC” had a binding signal of 0.0182 ± 0.0932 log2FC.

For “CTCGAGGATATCAAGATCTGGCCTCGGCTTCCCACGCGGAACCTCTAGCTAGCCGACTCACTATAGGGATAATCGCCCTGAGCAAAGACC”, the binding signal amounted to 0.363 ± 0.0983 log2FC.

With “CTCGAGGATATCAAGATCTGGCCTCGGCCGCCCAAGGGGAACCTCTAGCTAGCCGACTCACTATAGGGATAATCGCCCTGAGCAAAGACC”, the binding signal is 0.0235 ± 0.109 log2FC.

For “CTCGAGGATATCAAGATCTGGCCTCGGCCGCCCCCGCGGAACCTCTAGCTAGCCGACTCACTATAGGGATAATCGCCCTGAGCAAAGACC”, the binding signal worked out at 1.56 ± 0.0899 log2FC.

Sequence “CTCGAGGATATCAAGATCTGGCCTCGGCCGCCTCCGCGGAACCTCTAGCTAGCCGACTCACTATAGGGATAATCGCCCTGAGCAAAGACC” returned a binding signal of 0.383 ± 0.0978 log2FC.

On to “CTCGAGGATATCAAGATCTGGCCTCGGCAAGTGGGCGGGAACCTCTAGCTAGCCGACTCACTATAGGGATAATCGCCCTGAGCAAAGACC”, for which the binding signal worked out at 2.06 ± 0.0801 log2FC.

Regarding “CTCGAGGATATCAAGATCTGGCCTCGGCGCGAGCGCGGGAACCTCTAGCTAGCCGACTCACTATAGGGATAATCGCCCTGAGCAAAGACC”, the binding signal stood at 0.0892 ± 0.102 log2FC.

Sequence “CTCGAGGATATCAAGATCTGGCCTCGGCGTTCCACGCGGAACCTCTAGCTAGCCGACTCACTATAGGGATAATCGCCCTGAGCAAAGACC” had a binding signal of 0.016 ± 0.0847 log2FC.

The sequence “CTCGAGGATATCAAGATCTGGCCTCGGCGCGTGTGCGGGAACCTCTAGCTAGCCGACTCACTATAGGGATAATCGCCCTGAGCAAAGACC” registered a binding signal of 0.312 ± 0.112 log2FC.

Consider “CTCGAGGATATCAAGATCTGGCCTCGGCGCGTGGTCAGGAACCTCTAGCTAGCCGACTCACTATAGGGATAATCGCCCTGAGCAAAGACC”, for which the binding signal is 0.198 ± 0.102 log2FC.

With “CTCGAGGATATCAAGATCTGGCCTCGGCCGCCCACCTGGAACCTCTAGCTAGCCGACTCACTATAGGGATAATCGCCCTGAGCAAAGACC”, the binding signal worked out at 0.259 ± 0.108 log2FC.

Regarding “CTCGAGGATATCAAGATCTGGCCTCGGCGCGTGGCTCGGAACCTCTAGCTAGCCGACTCACTATAGGGATAATCGCCCTGAGCAAAGACC”, the binding signal stood at 0.122 ± 0.1 log2FC.

These data come from doi:10.1101/2024.03.05.583629.
